# Source: PubChem BioAssay
# Sampled rows, rich in hits. Any-hit rate of the full collection: about 21%.
# SARS PLP yeast – blocks SARS-CoV papain-like protease in a yeast assay | S. cerevisiae expressing SARS-CoV PLpro, growth rescue | Potency, µM (highest dose often 32.9 µM), for inactives: at the highest dose activity, positive = growth rescue, actives largely listed as activators | 330,000 tested, 0.19% active | AID 485353; calls by dose curve; also: potency is read from the fitted curve at half-maximal effect; 0% is about no effect; nearly all actives have a fitted effect of over 55% in size
# Pf growth 96h – P. falciparum growth inhibition at 96 hours | P. falciparum luciferase reporter growth, 96 h | Potency, µM (series often up to 28.7 µM), without a hit: at the top dose activity change, negative = inhibition, actives largely listed as inhibitors | 320,000 tested, 6.9% active | AID 504834; also: potency is read from the fitted curve at half-maximal effect; % is scaled to controls: 0 for no effect and ±100 for the full control effect
#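 Readout is luminescence from an integrated firefly luciferase in P. falciparum. Red cells, 2% hematocrit and 0.05% parasitemia final, were cultured with compound through two parasite generations (96 hours) at 37 C, 5% CO2.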
# NS1 function inh – blocks influenza NS1 protein function; Potency, µM (titrated, usually from 46.1 µM), for inactives: at the highest dose activity, positive = more growth; 270,000 tested, 0.4% active; calls by dose curve; also: potency is read from the fitted curve at half-maximal effect; actives are rising curves; nearly all actives have a fitted effect of over 50% in size
#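 Read-out: OD600 growth recovery of NS1-expressing budding yeast. Cells grown overnight at 30C in -URA glucose medium, washed, resuspended and diluted 1:100 in 2% galactose assay medium, pH 6.0. Same strain lacking NS1 served as positive control.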
# Cycloheximide cs – counter-screen for Shiga toxin inhibitors: cycloheximide protein synthesis inhibition | AID 2314 | max response, % | cell reporter, cycloheximide protein synthesis inhibition counterscreen | 300,000 tested, 12% active; in the data active = max response mostly above about 13%, no sharp cut-off; inactive = mostly below about 14%; also: read at 38.3 µM for the half of the compounds with a filed dose; 0% is about no effect
# Shiga inhibitor – Shiga toxin inhibition; Vero cells, Shiga toxin protein synthesis inhibition reporter; inhibition, % at 38.7 µM; 290,000 tested, 9.2% active; in the data active = inhibition mostly above about 28%, no sharp cut-off; inactive = mostly below about 43%; also: 0% is about no effect
# Pf growth 48h – inhibits P. falciparum growth in the first generation, 48 h; Potency, µM (titrated, usually from 28.7 µM), without a hit: at the highest dose activity change, negative = inhibition, actives largely listed as inhibitors; 310,000 tested, 5.9% active; P. falciparum luciferase growth in erythrocytes, 48 h; also: potency is read from the fitted curve at half-maximal effect; % is scaled to controls: 0 for no effect and ±100 for the full control effect
#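 Parasite viability was followed by luminescence of a genomically integrated firefly luciferase. Cultures held 0.1% parasitemia at 2% hematocrit (final), incubated under 5% CO2 at 37 C.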
# * marks the source's active call; other numbers are inactive results; ? = inconclusive; . = no result shown; [ ] = remark or other dose. Unless noted, calls follow the shape of the dose curve; as a rule, active = well fitted inhibition curve with a large enough effect; inconclusive = small, poorly fitted or top-dose-only effect, or another doubt; inactive = no such curve, though single readings can be large or run the other way.
SMILES,SARS PLP yeast,Pf growth 96h,NS1 function inh,Cycloheximide cs,Shiga inhibitor,Pf growth 48h
Cc1ccccc1C(=O)N1CCC(C(=O)OCc2nc(N)nc(Nc3ccccc3)n2)CC1,5%,13µM*,.,.,.,?
CCOC(=O)C1=C(C)N(C)C(C)=C(C(=O)OCC)C1c1ccncc1,-1%,17%,-14%,-1,-8,?
O=C(N/N=C/c1cc(Br)cc(Br)c1O)c1ccncc1,-5%,16%,.,-1,-7,9.3µM*
CCSc1nc2sc3c(c2c(=O)n1C1CCCCC1)CCN(C)C3,-2%,-5%[5.75 µM],6%,-2,-6,1.3µM*
Cc1ccc(/C(N)=N/OC(=O)N2CCOCC2)cc1,-8%,1µM*,-6%,22*,16,?
CC1CCC(C(C)C)C(P(=O)(c2ccccc2)c2ccccc2)C1 (stereo not drawn),.,.,.,1,37,.
CC1CCCCC12NC(=O)N(CC(=O)OCc1cccc(F)c1)C2=O (stereo not drawn),-1%,?,.,.,.,13µM*
CCOc1ccccc1N1CCN(Cc2cccc(OC)c2OC)CC1,15%,-28%,3%,0,7,-1%
C=CCn1c(O)c2ccc(C(=O)N=NC(=O)COc3ccc(OC)cc3)cc2c1O,0%,34%,10%,1,-3,23%
COc1ccc(CNc2ccc3c(c2)ncn3-c2ccccc2OC)cc1,-7%,13µM*,-70%,-1,45,15µM*
CCOC(=O)C1=C(O)/C(=C\c2sccc2C)N=C1C,19%,20%,-11%,2,33,?
CCCCc1nc2ccccc2c(NC(=O)CNC(C)(C)C)c1CCC,.,-25%,-15%,-2,-16,-23%
COc1ccccc1-n1c(SCC(=O)Nc2ccccc2C)nc(O)cc1=O,6%,-15%,?,-5,14,2.6µM*
Cc1ccc(C2/C(=C(\O)c3ccc4c(c3)OCCO4)C(=O)C(=O)N2Cc2cccnc2)cc1 (stereo not drawn),1%,14%,5%,-3,5,6%
Cc1cc2c(cc1S(=O)(=O)CCC(=O)NC1CCCCC1C)OCC(=O)N2 (stereo not drawn),-3%,-2%,-9%,0,-8,-2%
Fc1ccc(C2Nc3cccc4cccc(c34)N2)cc1,2%,-1%,4%,5,14,?
Cc1cccc(OCC(=O)Nc2ccc(NC(=O)c3ccccc3)cc2)c1,1%,?,-4%,-1,-8,-2%
C=CCN(c1ccccc1OC)S(=O)(=O)c1cccc(C(=O)OCC(=O)N2CCOCC2)c1,3%,.,.,.,.,.
COc1ccccc1C(=O)OCC(=O)NC1CCCC1,3%,10%,5%,61*,64*,2%
CC(=O)c1cccc(NC(=S)NC2CCCCC2)c1,5%,-24%,4%,-3,6,22%
C/C(N)=C(/C#N)C(=O)COc1ccc(Cl)cc1Cl,-2%,27%,.,48*,47,18%
CCCC(=O)N1CCN(c2nc3ccc(Cl)cc3s2)CC1,-6%,11%,-20%,43*,50*,50%
COc1ccc(NC(=O)/C=C/C(=O)O)c([N+](=O)[O-])c1,-3%,0%,6%,10,10,-17%
CCCNC(=O)CSc1nc2[nH]ncc2c(=O)[nH]1,-1%,?,.,-2,2,5%
CC(C)(C)c1ccc(NC(=O)COC(=O)c2ccc3ncsc3c2)cc1,2%,-66%,.,.,.,36%
SMILES,SARS PLP yeast,Pf growth 96h,NS1 function inh,Cycloheximide cs,Shiga inhibitor,Pf growth 48h
Cc1ccc2nc(N3CCOCC3)c(C=O)cc2c1,-6%,-25%,-30%,26*,36,24%
C/C(=N/NC(=O)c1ccc2c(c1)OCO2)c1ccc(NC(=O)C(F)(F)F)cc1,-4%,90%,7%,41*,36*,116%
O=C(Nc1ccnn1C1CCN(C(=O)Cc2ccccc2F)CC1)C1CC1,-2%,115%,7%,-1,12,11%
O=C1CCCCC/C1=N/Nc1ccc(OCc2ccccc2)cc1,-1%,47%,-5%,12*,28,11%
Cc1ccc(-c2nnn(CC(=O)N(c3ccccc3)C(C(=O)NC3CCCC3)c3ccncc3)n2)o1 (stereo not drawn),2%,-16%,2%,-3,19,12%
CCCN1CCN(CCCNC(=O)c2ccc(CS(=O)c3ccc(OC)cc3)o2)CC1 (stereo not drawn),-2%,?,-2%,-2,-4,5%
